mHTT-CaM PPI inh = inhibitors of human mutant huntingtin-calmodulin interaction | P42858 | 190,000 tested, 3.6% active | inhibition, % at 15 µM | AlphaScreen His-mHTT/GST-CaM binding, luminescence;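 further: 0% = both proteins with DMSO and 100% = one protein alone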
Pf apPOL block = Pf-apPOL DNA polymerase inhibition; AID 1794808; Recombinant Pf-apPOL, molecular beacon fluorescence, 1.5 h; 210,000 tested, 0.25% active; inhibition, % at 10 µM
* hit, by the source's call. Most compounds without a hit are left out; they make up all but 3.5% or so of the library. No stated cut-off is given here; in the data, active means inhibition above about 50%; inactive means the rest.

How did CC(=Cc1ccccn1)C(=O)c1c(C)c(C)c(C)c(C)c1C do in these assays?
Pf apPOL block: -0.1

How did CN(C)c1ccc(C(CNC(=O)c2ccccc2[N+](=O)[O-])N2CCc3ccccc3C2)cc1 (centres undefined) do in these assays?
mHTT-CaM PPI inh: 65.8*; Pf apPOL block: -4.6

What do the screens show for `COc1cccc(-c2cc(C(F)(F)F)nc(-n3cc([N+](=O)[O-])cn3)n2)c1`?
mHTT-CaM PPI inh: 1.0; Pf apPOL block: -2.0

What do the screens show for `O=C(c1ccc(F)c(F)c1)N1CCC(COc2ccccc2C(=O)N2CCCCC2)CC1`?
mHTT-CaM PPI inh: 19.9; Pf apPOL block: -1.1

What do the screens show for `O=C1C(=CC=Cc2ccco2)SC(=S)N1C1CCCCC1`?
mHTT-CaM PPI inh: 77.8*; Pf apPOL block: 18.4

What do the screens show for `CC(=O)N1CCc2[nH]c3ccc(C(=O)N(C)c4cccc(Cl)c4)cc3c2C1`?
mHTT-CaM PPI inh: 50.4*; Pf apPOL block: -5.5

What do the screens show for `O=C(OCC12CC3CC(CC(C3)C1)C2)c1ccccc1`?
mHTT-CaM PPI inh: -35.4; Pf apPOL block: -1.2

Results for CCc1nnc(NC(=O)c2c(OC)cccc2OC)s1 ?
mHTT-CaM PPI inh: 1.4; Pf apPOL block: 2.6

What do the screens show for `CCOc1ccccc1CNC(=O)C1CCCN(c2nccnc2Oc2ccccc2)C1` (centres undefined)?
mHTT-CaM PPI inh: 1.2; Pf apPOL block: -7.8

What do the screens show for `Cc1ccc(-n2cc3c(c2-c2ccccc2)c(=O)n(C)c(=O)n3C)c(C)c1`?
mHTT-CaM PPI inh: 16.0; Pf apPOL block: 83.4*

Results for O=C1N=C(N2CCOCC2)S/C1=C/c1cccc([N+](=O)[O-])c1 ?
mHTT-CaM PPI inh: -3.0; Pf apPOL block: 18.5

What do the screens show for `N#CSC(CS(=O)(=O)c1ccc([N+](=O)[O-])cc1)c1ccccc1` (centres undefined)?
mHTT-CaM PPI inh: 62.3*; Pf apPOL block: -10.2

How did O=C(Nc1c2c(nn1-c1ccc(F)cc1)CSC2)C1CCCC1 do in these assays?
mHTT-CaM PPI inh: 57.0*; Pf apPOL block: -7.3

How did CN(C)S(=O)(=O)c1ccc(C(=O)NCC2CCN(S(=O)(=O)C3CC3)CC2)cc1 do in these assays?
mHTT-CaM PPI inh: -6.3; Pf apPOL block: -8.2

Results for Cc1cc(C)cc(NC(=O)C2CCCN(C(=O)c3ccccc3F)C2)c1 (centres undefined) ?
mHTT-CaM PPI inh: 97.3*; Pf apPOL block: -23.3

What do the screens show for `C=CCN1C(=O)C(=O)c2cc(Br)ccc21`?
mHTT-CaM PPI inh: 9.0; Pf apPOL block: 3.4

Results for CCNC(=O)NCCC1CCN(S(=O)(=O)c2ccc(F)cc2)CC1 ?
mHTT-CaM PPI inh: 29.2; Pf apPOL block: -2.4

Results for CC(C)(C)N=C1Nc2ccccc2CNC12CCN(C(=O)Cc1ccsc1)C2 (centres undefined) ?
mHTT-CaM PPI inh: 61.8*; Pf apPOL block: 6.9

How did CC(C)C(=O)Nc1cc2c(cc1C(=O)c1ccccc1Br)OCCO2 do in these assays?
mHTT-CaM PPI inh: 0.1; Pf apPOL block: -0.7

What do the screens show for `O=C1C[C@H]2C=CCc3cccc(c32)CN1Cc1ccc(Br)cc1`?
mHTT-CaM PPI inh: 12.5; Pf apPOL block: -7.9

How did Fc1ccccc1CN1CCc2nc(N3CCOCC3)ncc2C1 do in these assays?
mHTT-CaM PPI inh: 5.8; Pf apPOL block: 0.1

Results for CCCCC(=O)N1CCc2c(c(C(=O)NCc3cccc(C)c3)nn2C)C1 ?
mHTT-CaM PPI inh: 58.7*; Pf apPOL block: 1.6

How did O=C(Nc1ccc2c(c1)OCCO2)c1ccc(Br)cc1 do in these assays?
mHTT-CaM PPI inh: 95.5*; Pf apPOL block: 1.1

How did N#CC1=C(N)Oc2n[nH]c(-c3ccccn3)c2C1c1ccc([N+](=O)[O-])s1 (centres undefined) do in these assays?
mHTT-CaM PPI inh: 99.0*; Pf apPOL block: 5.4

Results for COc1cccc(-n2nnc(C(=O)O)c2C(C)C)c1 ?
mHTT-CaM PPI inh: 0.9; Pf apPOL block: 3.2

Results for COCCCNC(=O)c1cnn2c(C(F)(F)F)cc(-c3ccccc3)nc12 ?
mHTT-CaM PPI inh: 5.0; Pf apPOL block: -5.6

How did O=C(Nc1ccc2c(c1)CN(S(=O)(=O)c1ccccc1)CC2)c1cc(-c2ccco2)on1 do in these assays?
mHTT-CaM PPI inh: -4.4; Pf apPOL block: -4.4

Results for O=C(Nc1ccccc1C(F)(F)F)N(CCc1cccs1)Cc1cccnc1 ?
mHTT-CaM PPI inh: -1.4; Pf apPOL block: 5.9

How did N#Cc1c(N)nc(SCC(=O)c2ccc(O)c(O)c2)c(C#N)c1-c1ccc(O)cc1 do in these assays?
mHTT-CaM PPI inh: 31.0; Pf apPOL block: 27.3

Results for COc1cccc(/C=c2\sc3nc(=O)c(-c4ccccc4)nn3c2=O)c1OC ?
mHTT-CaM PPI inh: 2.0; Pf apPOL block: 2.9

How did CCOc1ccc(C2NC(=O)c3c(sc4c3CCN(C)C4)N2)c(O)c1 (centres undefined) do in these assays?
mHTT-CaM PPI inh: 3.0; Pf apPOL block: -5.4

How did O=C1NC(=Nc2ccccc2Cl)S/C1=C/c1ccccc1F do in these assays?
mHTT-CaM PPI inh: 66.0*; Pf apPOL block: -1.6

Screening results as filed in PubChem BioAssay.
